Source: PubChem BioAssay
Calls of active or inactive are those of the source.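 How the source made its calls, unless noted: active means NADPH fluorescence slope more negative than the mean of all samples by about 3 SD, 99.7% confidence; inactive means the rest.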

Legend:
[1] = inhibitors of TNFa-induced NFkB p65 translocation, primary screen, imaging, HUVEC, MLSMR starter and 10KST1 sets (AID 438;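 active means inhibition above 20% together with a positive visual image hit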;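 further: compound added about 3h40 before a 20 min TNFalpha stimulation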;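 on inhibition: signal is the nuclear over cytoplasmic p65 intensity ratio per well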); conditions: HUVEC TNFa-induced p65 nuclear translocation; cell count: measured here: nuclei count (cytotoxicity indicator), at 2.08 µM; inhibition: at 2 µM, stronger effect = higher value, 0% TNFa-plus-vehicle, 100% no-TNFa wells
[2] = reduction of polyQ htt aggregates in cells – imaging, exon1htt(103Q)mCFP cells, high-content imaging, primary screen (AID 483;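 active means visual image review flags a hit and inhibition of aggregation exceeds 20%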;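 further: compound exposure lasted 3 days before fixation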;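 on nuclei count: percent of the per-plate median nuclei count of sample wells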); conditions: exon1htt(103Q)mCFP cell line, aggregate imaging, at 2 µM; inhibition of aggregation: stronger effect = higher value; nuclei count: measured here: cell count, toxicity
[3] = endothelial E-selectin expression blockers – imaging, HUVEC, immunofluorescence, MLSMR starter and 10KST1 sets, primary screen (AID 487;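 active means visually confirmed hit in the image check and inhibition above 20%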;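 on inhibition: signal is fraction of cell area covered by stained E-selectin grains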;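 on nuclei count: 100% = median nuclei count of all wells on the same plate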); conditions: HUVEC TNFalpha-induced E-selectin immunofluorescence imaging, at 2 µM; inhibition: stronger effect = higher value; nuclei count: measured here: cell number, toxicity
[4] = target: Voltage-gated potassium channel subunit beta-2 (Rattus norvegicus) (UniProt P62483); assay: inhibitors of rat Kvbeta2 reductase activity – biochemical, NADPH fluorescence, primary screen (AID 622;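 active means fluorescence slope higher than the sample average by over 3 SD, cut at about -0.22 in these data, passing the limit was not always enough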;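 further: slope of raw intensity against log time taken from 70 to 1610 s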); conditions: recombinant KvBeta, 4-cyanobenzaldehyde reduction, at 10 µM, stronger effect = higher value
[5] = target: Voltage-gated potassium channel subunit beta-2 (Rattus norvegicus) (UniProt P62483); assay: enhancers of rat Kvbeta2 NADPH turnover – biochemical, NADPH fluorescence, primary screen (AID 623); conditions: Recombinant KvBeta, NADPH fluorescence decrease slope, 10 min; at 10 µM; stronger effect = lower value;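 further: fluorescence intensity change per second fitted from 20 to 320 s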
[6] = target: Alpha-2C adrenergic receptor (Homo sapiens) (UniProt P18825); assay: compounds altering alpha2C-coupled GIRK flux – cell-based, HEK293 alpha2C/GIRK1/2, thallium flux, primary screen (AID 624;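 active means fluorescence slope after compound addition differing from the mean of all screened samples at 99.7% confidence, in either direction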;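 further: slope of fluorescence ratio to pre-addition baseline per second over 15 to 24 s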); conditions: thallium flux BTC fluorescence, at 10 µM, actives lie on both sides
[7] = blockers of RIG-like receptor reporter activation – cell-based, Sendai virus stimulus, luciferase, 10K MLSCN set, TLR/RLR signaling modifier project, primary screen (AID 602276;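 active means inhibition at or above 50% at 10 µM; inactive means inhibition below 50%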;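 further: firefly luciferase from ISG56 promoter only with Renilla not read in this screen; 0% = Sendai virus plus DMSO and 100% = medium plus DMSO without virus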); conditions: HEK293 RL24 IRF3 luciferase reporter, at 10 µM, stronger effect = higher value
[8] = TLR3 IRF3 reporter activation blockers – cell-based, poly I:C stimulus, luciferase, 10K MLSCN set, primary screen (AID 602277;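 active means inhibition of the reporter signal at or above 50%; inactive means inhibition below 50%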); conditions: HEK293-TLR3 RL24 IRF3 luciferase reporter, at 10 µM, stronger effect = higher value

Sequence of Alpha-2C adrenergic receptor (Homo sapiens) (P18825 whole entry, looked up): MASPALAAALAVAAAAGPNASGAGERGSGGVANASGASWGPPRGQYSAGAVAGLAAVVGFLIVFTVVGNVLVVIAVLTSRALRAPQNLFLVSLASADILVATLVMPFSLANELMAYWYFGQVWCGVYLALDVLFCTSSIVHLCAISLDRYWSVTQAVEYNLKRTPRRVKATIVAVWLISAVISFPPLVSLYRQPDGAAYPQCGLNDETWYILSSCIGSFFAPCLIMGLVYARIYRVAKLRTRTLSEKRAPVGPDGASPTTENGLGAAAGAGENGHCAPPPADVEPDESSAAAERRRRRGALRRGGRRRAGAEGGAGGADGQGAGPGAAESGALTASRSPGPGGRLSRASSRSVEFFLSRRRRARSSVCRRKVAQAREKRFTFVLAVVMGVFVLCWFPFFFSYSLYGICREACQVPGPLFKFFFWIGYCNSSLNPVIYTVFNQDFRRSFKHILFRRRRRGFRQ
Sequence of Voltage-gated potassium channel subunit beta-2 (Rattus norvegicus) (P62483 whole entry, looked up): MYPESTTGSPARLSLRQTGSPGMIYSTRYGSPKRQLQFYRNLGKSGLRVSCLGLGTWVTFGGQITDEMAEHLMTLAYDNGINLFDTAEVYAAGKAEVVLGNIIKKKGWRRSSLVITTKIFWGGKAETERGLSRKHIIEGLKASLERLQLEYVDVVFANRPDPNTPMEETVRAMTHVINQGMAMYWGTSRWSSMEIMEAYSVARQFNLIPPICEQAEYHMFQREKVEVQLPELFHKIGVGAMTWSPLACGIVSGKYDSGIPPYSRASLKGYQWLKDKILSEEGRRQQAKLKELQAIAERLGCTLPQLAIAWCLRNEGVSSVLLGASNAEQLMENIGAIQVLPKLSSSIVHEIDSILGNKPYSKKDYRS

| Structure (SMILES) | cell count [1] | inhibition [1] | inhibition of aggregation [2] | nuclei count [2] | inhibition [3] | nuclei count [3] | fluorescence slope [4] | NADPH fluorescence slope [5] | slope [6] | inhibition [7] | inhibition [8] |
| --- | --- | --- | --- | --- | --- | --- | --- | --- | --- | --- | --- |
| CCOC(=O)N1CCN(C(=O)Cn2ncn3nc(-c4cccs4)cc3c2=O)CC1 | 313 | -0.8% (inactive) | 14.8% (inactive) | 79.5% | 9.5% (inactive) | 88.5% | -0.404 (inactive) | 2e-05 (inactive) | 0.00387 (inactive) | -1.73% (inactive) | -47.5% (inactive) |
| O=C(CSc1nnc(NC(=O)C2CCC2)s1)NC1CC1 | 488 | 0.8% (inactive) | -8.1% (inactive) | 66.2% | -90.7% (inactive) | 106% | -0.313 (inactive) | -4.2e-05 (inactive) | 0.00536 (inactive) | 0.495% (inactive) | -3.07% (inactive) |
| O=C(c1ccco1)N1CCN(CC2CC3C=CC2C3)CC1 (stereo not given) | 269 | -10.4% (inactive) | -30.9% (inactive) | 7.7% | -30.7% (inactive) | 106% | -0.509 (inactive) | 2.8e-05 (inactive) | 0.00614 (inactive) | -7.24% (inactive) | -20% (inactive) |
| CCCSc1nnc(N2C(=O)CC(c3ccsc3)C3=C2CCCC3=O)s1 (stereo not given) | 640 | -5.3% (inactive) | 24.3% (inactive) | 90.4% | -39.5% (inactive) | 102% | -0.558 (inactive) | -3.6e-05 (inactive) | 0.00697 (inactive) | 5.11% (inactive) | 26.4% (inactive) |
| COc1ccc2cc(C#N)c(SCC(=O)N3CCCC3)nc2c1 | 514 | -2.1% (inactive) | -17.8% (inactive) | 116% | -68.2% (inactive) | 150% | -0.57 (inactive) | -2.5e-05 (inactive) | 0.00554 (inactive) | -0.637% (inactive) | -5.53% (inactive) |
| CCC(Oc1ccccc1)C(=O)Nc1ccccc1OC (stereo not given) | 352 | 9.2% (inactive) | -9.3% (inactive) | 106% | -33.3% (inactive) | 109% | -0.487 (inactive) | -1.9e-05 (inactive) | 0.00497 (inactive) | 0.598% (inactive) | 19.3% (inactive) |
| Cc1nn(C(=O)c2cc3sccc3[nH]2)c(C)c1C | 574 | -11.9% (inactive) | 0.1% (inactive) | 95.1% | -65.4% (inactive) | 104% | -0.416 (inactive) | -2.7e-05 (inactive) | 0.00333 (inactive) | -8.25% (inactive) | -82.9% (inactive) |
| CCCc1nnc2n1N=C(c1ccc(-c3cc(Cl)ccc3Cl)o1)CS2 | 248 | 6.2% (inactive) | 4.8% (inactive) | 100% | 17.1% (inactive) | 89% | -0.447 (inactive) | -5.1e-05 (inactive) | 0.00311 (inactive) | 8.08% (inactive) | 29.1% (inactive) |
| Cc1ccc(OCC(O)CN2C(=O)NC(C)(C)C2=O)cc1C (stereo not given) | 673 | -2.9% (inactive) | -21.4% (inactive) | 107% | -19.6% (inactive) | 112% | -0.537 (inactive) | -2.6e-05 (inactive) | 0.00799 (inactive) | 5.76% (inactive) | 24.9% (inactive) |
| CS(=O)(=O)C1=C(O)C(=O)N(c2ccccc2)C1c1ccccc1 (stereo not given) | 415 | -6% (inactive) | -10.4% (inactive) | 103% | -41.9% (inactive) | 132% | -0.439 (inactive) | 1.7e-05 (inactive) | 0.00632 (inactive) | -1.92% (inactive) | 26.4% (inactive) |
| CSc1nc(C)c(C(=O)Nc2ccccc2)c(C)c1C#N | 761 | -11.2% (inactive) | -5.9% (inactive) | 103% | -40.9% (inactive) | 118% | -0.483 (inactive) | -2.5e-05 (inactive) | 0.00491 (inactive) | 16.8% (inactive) | 18.5% (inactive) |
| CCCCOC(=O)c1[nH]c2c(c1C)C(=O)CC(c1cc(OC)c(OC)c(OC)c1)C2 (stereo not given) | 546 | -1.7% (inactive) | 18.4% (inactive) | 79.6% | -7.4% (inactive) | 104% | -0.57 (inactive) | -2.8e-05 (inactive) | 0.00591 (inactive) | 7.86% (inactive) | -20.9% (inactive) |
| CCOC(=O)c1c(C)oc2c1c(C(c1ccncc1)N1CCOCC1)c(O)c1ccccc12 (stereo not given) | 827 | -7.9% (inactive) | -6.4% (inactive) | 101% | -21.1% (inactive) | 107% | -0.594 (inactive) | 2.5e-05 (inactive) | 0.00459 (inactive) | -6.32% (inactive) | -31.2% (inactive) |
| C=CCn1c(C)cc(C(=O)CSc2nc3ccccc3o2)c1C | 615 | -8.9% (inactive) | -16.3% (inactive) | 105% | -58.1% (inactive) | 104% | -0.595 (inactive) | -5.9e-05 (inactive) | 0.00586 (inactive) | -26.5% (inactive) | -136% (inactive) |
| Cc1ccc(CCC(=O)Nc2ccc(S(N)(=O)=O)cc2)o1 | 543 | 0% (inactive) | -16.3% (inactive) | 111% | -67.7% (inactive) | 99.7% | -0.614 (inactive) | 5.3e-06 (inactive) | 0.00583 (inactive) | -2.49% (inactive) | 2.2% (inactive) |
| O=C(C1CCCCC1)N1CCC(c2nc3c(nnn3Cc3ccccc3Cl)c(=O)[nH]2)CC1 | 372 | -1.5% (inactive) | -5.2% (inactive) | 110% | -144% (inactive) | 115% | -0.359 (inactive) | -4.8e-05 (inactive) | 0.00569 (inactive) | 11.3% (inactive) | 26.2% (inactive) |
| Cc1cccc(NC(=O)COc2ccc(Br)cc2)n1 | 457 | -12.1% (inactive) | -8.7% (inactive) | 110% | 26.7% (inactive) | 124% | -0.437 (inactive) | 6.5e-05 (inactive) | 0.00667 (inactive) | 2.6% (inactive) | -9.96% (inactive) |
| O=C(NC1CCCCC1)C(c1ccccc1)N(Cc1ccco1)C(=O)Cn1cnc2ccccc21 (stereo not given) | 375 | -1.6% (inactive) | -19.6% (inactive) | 114% | -70.5% (inactive) | 108% | -0.586 (inactive) | -3.7e-05 (inactive) | 0.00243 (inactive) | 9.18% (inactive) | 20.8% (inactive) |
| CCCn1cc(C(CC(=O)O)C(=O)O)c2ccccc21 (stereo not given) | 319 | 0.2% (inactive) | 11% (inactive) | 97.5% | -112% (inactive) | 126% | -0.399 (inactive) | -3.1e-05 (inactive) | 0.00576 (inactive) | 13.9% (inactive) | 17.2% (inactive) |
| CCOc1ccc(OCC)c(NC(=O)CCCN2C(=O)c3cccnc3C2=O)c1 | 408 | 5.3% (inactive) | 15.7% (inactive) | 93.7% | 42.2% (inactive) | 102% | -0.583 (inactive) | -3.8e-05 (inactive) | 0.00505 (inactive) | -17.2% (inactive) | -8.59% (inactive) |
